We go through 15 molecules from PubChem BioAssay (Tox21).

Assay [1] is described as follows: qHTS RealTime-Glo MT Cell Viability Assay in HepG2 cells - 40 hour (AID 1224870). Further: nearly all actives have a fitted effect of over 50% in size. Further: potency means the concentration at half of the fitted maximal effect. Put shortly: (§1)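 Real-time viability: cells seeded at 600 per well together with NanoLuc and cell-permeant prosubstrate, compounds added after 5 h incubation. Luminescence tracked at 0, 8, 16, 24, 32 and 40 h of exposure.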
For orientation: qHTS replaces the single test concentration by a dilution series.

Assay [2] is described as follows: qHTS RealTime-Glo MT Cell Viability Assay in HEK293 cells - 16 hour (AID 1224872). Further: nearly all actives have a fitted effect of over 50% in size. Further: potency means the concentration at half of the fitted maximal effect. The essentials: (§2)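 Quantitative high-throughput screen of the Tox21 10K library in HEK293: cells and RealTime-Glo reagents plated together, compound added at 5 h, luminescence monitored through 40 h at 37 C.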
Assay [3] is described as follows: qHTS RealTime-Glo MT Cell Viability Assay in HepG2 cells - 8 hour (AID 1224873). Further: nearly all actives have a fitted effect of over 55% in size. Put shortly: as §1
Assay [4] in a line: qHTS RealTime-Glo MT Cell Viability Assay in HEK293 cells - 40 hour (AID 1224874). Further: nearly all actives have a fitted effect of over 50% in size. Further: potency means the concentration at half of the fitted maximal effect. The settings on record: RealTime-Glo luminescence; max response: stronger effect = lower value. Put shortly: (§3)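 HEK293 + NanoLuc + prosubstrate, 600 cells/well; 5 h, 37 C/5% CO2; compound 23 nL in DMSO by pintool; 37 C; luminescence read at 0, 8, 16, 24, 32 and 40 h time points.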
Assay [5] can be described thus: A CellTox Green Cytotoxicity Assay to monitor cytotoxicity in HEK293 cells - 24 hour (AID 1224875). Further: series mostly up to about 77 µM; nearly all actives have a fitted effect of over 45% in size. Put shortly:
(§4)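 Tox21 screen in HEK293: membrane-impermeant cyanine dye fluoresces on binding dead-cell DNA; compound pinned 5 h post-seeding, plates held at 37 C, signal read repeatedly through 40 h.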

A short description of assay [6]: A CellTox Green Cytotoxicity Assay to monitor cytotoxicity in HepG2 cells - 16 hour (AID 1224876). Further: nearly all actives have a fitted effect of over 45% in size. Put shortly: (§5)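 Measurements at 0, 8, 16, 24, 32 and 40 h of treatment captured CellTox Green fluorescence in HepG2 cells that had been co-plated with reagent and preincubated 5 h at 37 C/5% CO2.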
Assay [7] can be described thus: qHTS RealTime-Glo MT Cell Viability Assay in HepG2 cells - 32 hour (AID 1224877). Further: nearly all actives have a fitted effect of over 55% in size. Put shortly: (§6)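 Compound treatment began 5 h after plating HepG2 cells (600/well) with NanoLuc luciferase and prosubstrate. Plates stayed at 37 C for 40 h; luminescence was captured at six time points, 0 h through 40 h.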
A short description of assay [8]: A CellTox Green Cytotoxicity Assay to monitor cytotoxicity in HepG2 cells - 24 hour (AID 1224878). Further: nearly all actives have a fitted effect of over 45% in size. The essentials:
as §5

A short description of assay [9]: A CellTox Green Cytotoxicity Assay to monitor cytotoxicity in HepG2 cells - 40 hour (AID 1224879). Further: nearly all actives have a fitted effect of over 40% in size. The essentials:
as §5

The nature of assay [10]: qHTS RealTime-Glo MT Cell Viability Assay in HEK293 cells - 0 hour (AID 1224880). Further: top concentration of the series differs between compounds; nearly all actives have a fitted effect of over 45% in size. Put shortly: as §3
Assay [11] in a line: A CellTox Green Cytotoxicity Assay to monitor cytotoxicity in HEK293 cells - 32 hour (AID 1224881). Further: nearly all actives have a fitted effect of over 40% in size. The essentials: as §4
A short description of assay [12]: A CellTox Green Cytotoxicity Assay to monitor cytotoxicity in HepG2 cells - 0 hour (AID 1224882). Further: nearly all actives have a fitted effect of over 35% in size. The essentials: as §5
Assay [13] is described as follows: A CellTox Green Cytotoxicity Assay to monitor cytotoxicity in HepG2 cells - 32 hour (AID 1224883). Further: nearly all actives have a fitted effect of over 50% in size. The essentials: as §5
The nature of assay [14]: A CellTox Green Cytotoxicity Assay to monitor cytotoxicity in HEK293 cells - 8 hour (AID 1224884). Further: nearly all actives have a fitted effect of over 35% in size. The essentials:
as §4

The nature of assay [15]: qHTS RealTime-Glo MT Cell Viability Assay in HepG2 cells - 16 hour (AID 1224885). Further: nearly all actives have a fitted effect of over 50% in size. Put shortly:
as §6

Assay [16] can be described thus: qHTS RealTime-Glo MT Cell Viability Assay in HEK293 cells - 24 hour (AID 1224886). Further: nearly all actives have a fitted effect of over 50% in size. Further: potency means the concentration at half of the fitted maximal effect. Put shortly:
as §2

Assay [17] is described as follows: qHTS RealTime-Glo MT Cell Viability Assay in HEK293 cells - 8 hour (AID 1224887). Put shortly: as §3
Assay [18] is described as follows: A CellTox Green Cytotoxicity Assay to monitor cytotoxicity in HEK293 cells - 16 hour (AID 1224888). Further: nearly all actives have a fitted effect of over 35% in size. Put shortly: as §4
A short description of assay [19]: qHTS RealTime-Glo MT Cell Viability Assay in HepG2 cells - 0 hour (AID 1224889). Further: nearly all actives have a fitted effect of over 50% in size. Put shortly: as §6
Assay [20] in a line: A CellTox Green Cytotoxicity Assay to monitor cytotoxicity in HEK293 cells - 40 hour (AID 1224871). Further: nearly all actives have a fitted effect of over 45% in size. The essentials: as §4

SMILES strings stand for the structures. A number with no mark means an inactive call. Records with an inconclusive call do not appear. Active and inactive are the calls of the source. The call rests on the fitted dose curve; in most records, active means well fitted curve in the direction sought with a large enough effect in the repeat runs; inconclusive means weak or mixed curves; inactive means no such curve, though single readings can be large; an effect the other way counts as inactive or inconclusive.
On the % scale 0 is the no-effect control and ±100 the full control effect.

As to `O=C(NCc1cccnc1)Nc1ccc([N+](=O)[O-])cc1`, the Potency result in assay [1], in [3], in [5], in assay [6], in assay [7] and in assay [8] was “inactive” throughout. The Potency result in assay [9], in [10], in assay [11], in [12], in assay [13] and in assay [14] was “inactive” each time. Further, the Potency entry in assay [15], in [17], in assay [18] and in assay [19] was “inactive” throughout. Besides, the Potency was 49 µM (active) in [2], 54.9 µM (active) in assay [4] and 49 µM (active) in [16].
On to `CN1C(=O)C(O)N=C(c2ccccc2)c2cc(Cl)ccc21` (centres undefined), for which the Potency result in [1], in assay [2], in assay [3], in [5], in [6] and in assay [7] was “inactive” throughout. The Potency entry in assay [8], in assay [9], in assay [10], in assay [11], in assay [12] and in [13] was “inactive” in each case. In addition, the Potency entry in assay [15], in assay [17], in assay [18] and in assay [19] was “inactive” in each case.
Regarding `COc1c(C(C)(C)C)cc([N+](=O)[O-])c(C)c1[N+](=O)[O-]`, the Potency result in [1], in [2], in [3], in assay [5], in assay [6] and in assay [7] was “inactive” throughout. In addition, the Potency result in [8], in [9], in assay [10], in assay [11], in assay [12] and in [13] was “inactive” each time. The Potency result in [14], in assay [15], in assay [16], in assay [17], in [18] and in assay [19] was “inactive” in each case. Further, the max response in assay [4] was 1.56%.
Take `O=S(=O)(O)C(F)(F)C(F)(F)C(F)(F)C(F)(F)F`: the Potency entry in assay [1], in assay [20], in [3], in [5], in [8] and in assay [9] was “inactive” each time. Further, the Potency result in assay [11], in assay [13], in assay [14], in assay [15], in assay [18] and in assay [19] was “inactive” each time.
On to `O=Cc1ccc2c(c1)OCO2`, for which the Potency entry in [1], in assay [2], in assay [3], in assay [5], in assay [6] and in assay [7] was “inactive” each time. Further, the Potency entry in assay [8], in [9], in assay [10], in assay [11], in assay [12] and in [13] was “inactive” throughout. The Potency result in assay [16], in [17], in assay [18] and in [19] was “inactive” throughout. In [4], the max response was 0.0881%.
`C=CC(C)=O`: the Potency entry in [1], in [2], in assay [3], in assay [5], in assay [6] and in assay [7] was “inactive” each time. Also, the Potency entry in [8], in assay [9], in assay [10], in assay [11], in assay [12] and in assay [13] was “inactive” throughout. For the same molecule, the Potency entry in assay [14], in [15], in assay [16], in [17], in assay [18] and in assay [19] was “inactive” each time. Besides, the max response in [4] was 4.78%.
With `COC(C)(C)CCC[C@H](C)C/C=C/C(C)=C/C(=O)OC(C)C`, the Potency result in assay [1], in assay [2], in [3], in assay [5], in assay [6] and in assay [7] was “inactive” in each case. The Potency result in assay [8], in assay [9], in assay [10], in [12], in [13] and in [14] was “inactive” in each case. Also, the Potency result in [15], in assay [16] and in [19] was “inactive” throughout. For the same molecule, the max response in [4] is -3.6%.
With `Cl/C=C\Cl`, the Potency result in assay [1], in [2], in assay [3], in [5], in [6] and in assay [8] was “inactive” in each case. Moreover, the Potency result in assay [9], in [10], in assay [11], in assay [12], in assay [15] and in assay [16] was “inactive” throughout. For the same molecule, the Potency result in assay [17], in assay [18] and in assay [19] was “inactive” each time. Besides, the max response in assay [4] is 0.558%.
Take `O=C1C(=O)c2cccc3cccc1c23`: in assay [1], the Potency is 17.4 µM (active). Further, the Potency entry in assay [20], in [5], in [6], in [8], in assay [9] and in [11] was “inactive” in each case. Further, the Potency entry in [12], in assay [14], in assay [15], in assay [18] and in assay [19] was “inactive” throughout.
Regarding `ClC=C(Cl)Cl`, the Potency entry in assay [1], in [2], in assay [3], in [5], in assay [6] and in assay [7] was “inactive” in each case. In addition, the Potency result in assay [8], in assay [9], in [10], in [11], in assay [12] and in [13] was “inactive” throughout. The Potency entry in assay [14], in assay [15], in assay [16], in assay [17] and in assay [18] was “inactive” each time. Besides, the max response in assay [4] is 18.6%.
`CCCCNP(N)(N)=S`: the Potency result in assay [1], in [2], in [3], in assay [5], in [6] and in assay [7] was “inactive” in each case. Further, the Potency result in assay [8], in [9], in assay [10], in [11], in assay [12] and in assay [14] was “inactive” in each case. In addition, the Potency entry in assay [16], in assay [17] and in [18] was “inactive” in each case. For the same molecule, the max response in [4] is 0.198%.
In the case of `C=CC(=O)OCCCCO`, the Potency entry in [1], in assay [2], in assay [5], in [6], in assay [7] and in assay [8] was “inactive” in each case. In addition, the Potency entry in [9], in assay [10], in assay [11], in [12], in assay [13] and in assay [14] was “inactive” throughout. The Potency entry in [15], in assay [16], in assay [17], in assay [18] and in assay [19] was “inactive” in each case. Besides, the max response in assay [4] is 18.2%.
As to `CCC(Br)(CC)C(=O)NC(N)=O`, the Potency entry in assay [1], in assay [2], in assay [3], in assay [5], in assay [6] and in assay [8] was “inactive” in each case. The Potency entry in assay [9], in assay [10], in assay [11], in assay [12], in assay [13] and in [14] was “inactive” throughout. Further, the Potency result in [15], in assay [16], in assay [17], in [18] and in [19] was “inactive” in each case. The max response in assay [4] was 5.12%.
Take `CCCCCCCCOC(=O)c1ccc(C(=O)OCCCCCCCC)c(C(=O)OCCCCCCCC)c1`: the Potency entry in assay [1], in [2], in assay [3], in assay [5], in assay [6] and in [7] was “inactive” throughout. The Potency result in [8], in [9], in assay [10], in assay [11], in [12] and in assay [13] was “inactive” throughout. Moreover, the Potency result in assay [15], in assay [16], in assay [17], in assay [18] and in assay [19] was “inactive” in each case. Besides, in assay [4], the max response is -3.25%.
As to `COP(=S)(Oc1cc(Cl)c(Br)cc1Cl)c1ccccc1` (centres undefined), the Potency result in assay [1], in [20], in assay [3], in assay [5], in assay [7] and in assay [10] was “inactive” each time. Besides, the Potency result in assay [11], in assay [14], in assay [15] and in [18] was “inactive” each time.
